Sampled rows, rich in hits. Any-hit rate of the full collection: about 3.7%.
Sm TGR inh: qHTS Assay for the Inhibitors of Schistosoma Mansoni Peroxiredoxins; Schistosoma mansoni thioredoxin glutathione reductase (TGR), Q962Y6; purified TGR, DTNB reduction, TNB absorbance 405 nm; Potency, µM (top dose mostly 114 µM), for inactives: at the top dose activity change, negative = inhibition, actives largely listed as inhibitors; actives 3% (n = 360,000); AID 485364, 2010; note: nearly all actives have a fitted effect of over 60% in size
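First, TGR (20 nM dispensed) and NADPH were mixed with compound. Second, a 15 min room-temperature incubation followed. Third, further NADPH and then DTNB were added to start the reaction. Finally, TNB absorbance was monitored kinetically.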
RE007 growth inh: qHTS Assay for Inhibitors of the HIV-1 protein Vpr; actives 0.21% (n = 360,000); Potency, µM (series often up to 92.2 µM), without a hit: at the top dose activity change, negative = less growth, usual class: inhibitors; S. pombe RE007 Vpr strain, BacTiter-Glo ATP luminescence, 24 h; AID 651644, 2012; active = well fitted falling curve with a large enough effect; inconclusive = small, poorly fitted or top-dose-only effect; inactive = no such curve, though single readings can be large or run the other way; note: nearly all actives have a fitted effect of over 50% in size
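Fission yeast RE007 carrying one integrated HIV-1 vpr copy, seeded at OD 0.01 in PMG+AL medium with 23 nL pinned compound. Grown 24 h at 30 degrees; viability read by BacTiter-Glo luminescence after 5 min.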
Tb PYK inh: qHTS of Trypanosoma Brucei Inhibitors; pyruvate kinase (Trypanosoma brucei), Q57TT1; TbPYK enzyme, Kinase-Glo Plus ATP luminescence, 45 min; Potency, µM (series often up to 76.8 µM), for inactives: at the highest dose activity, negative = inhibition, hits mostly inhibitors; actives 0.12% (n = 410,000); AID 624173, 2012; note: nearly all actives have a fitted effect of over 50% in size
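Screened from lowest to highest concentration, compounds were pinned into TbPYK/substrate mixtures, and ADP (130 uM final) was added. Plates sat at room temperature for 45 min prior to Kinase-Glo Plus detection by luminescence.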
FMDV antiviral: High Throughput Screening for Foot and Mouth Disease Virus Antivirals. actives 1.2% (n = 410,000). AID 1159524, 2015. FMDV antiviral cell-based qHTS. Potency, µM (doses to about 57.9 µM), without a hit: top-dose activity change, negative = inhibition, most hits filed as inhibitors; calls by dose curve; tested in HEK293T cells; note: read-out not given here; nearly all actives have a fitted effect of over 45% in size
An asterisk follows results filed as active; ? = inconclusive; nt = not tested or not shown; [ ] = another dose, or the depositor's remark. Unless noted, calls come from the whole dose curve; as a rule, active = well fitted curve in the direction sought with a large enough effect; inconclusive = small, poorly fitted or top-dose-only effect, or another doubt; inactive = no such curve, though single readings can be large; an effect the other way counts as inactive or inconclusive. % is set by controls: 0 for no effect and ±100 for the full control effect; potency is the fitted concentration of half-maximal effect.

SMILES	Sm TGR inh	RE007 growth inh	Tb PYK inh	FMDV antiviral
Cc1cc(C)n(-c2ccc(C(=O)Nc3cc(S(=O)(=O)N(C)C)ccc3Cl)cc2)n1	5%	12%	-9%	28µM*
CCCCCN1C(=O)c2cc(OC)ccc2[C@@]2(C(=O)OCC)Cc3cc(Cl)ccc3[C@@H]12	nt	?	0%	7.9µM*
CC(C)CC(=O)NC(Nc1ccc([N+](=O)[O-])cc1)C(Cl)(Cl)Cl (configuration not stated)	6%	5%	-8%	32µM*
O=C(NCCc1ccccc1)c1ccc2nc(-c3ccco3)c(-c3ccco3)nc2c1	1.3µM*	-19%	?	-18%
COc1ccc(CN2CCN(C(=O)c3cc(OC)c(OC)c(OC)c3)CC2)cc1OC	-19%	13%	-1%	11%
CCOC(=O)c1c(-c2ccco2)csc1NC(=O)COC(=O)c1cnc(C)cn1	28µM*	7%	2%	-11%
Cc1nc2ccn(Cc3cccnc3)c(=O)c2cc1C(=O)Nc1ccc(F)cc1F	-1%	nt	0%	-23%
COc1cc(NC(=O)COc2cccc3c2OC(C)(C)C3)cc(OC)c1OC	-5%	-12%	4%	22µM*
O=C(O)CCCCCNS(=O)(=O)c1cccc2c1C(=O)c1ccccc1C2=O	50µM*	?	9%	-7%
Cc1ccc(-c2nc3cc(N)ccc3o2)cc1	6%	-23%	-3%	-34%
CCOc1cc(C(=O)Nc2ccc(-c3nc4ccccc4s3)cc2Cl)cc(OCC)c1OCC	9%	nt	3%	13%
Cc1ccc(N/C(N)=N/c2nc(C)cc(N3CCCCC3)n2)c(C)c1	-12%	2%	-4%	16µM*
Cc1ccc(N/C(N)=N/c2nc3c(c(=O)[nH]2)CCCC3)c(C)c1	0%	0%	-11%	nt
Cc1cc(C=O)c(C)n1-c1cc(C(F)(F)F)ccc1N1CCOCC1	50µM*	-4%	6%	0%
O=C(c1ccc(-c2cccc([N+](=O)[O-])c2)o1)N1CCN(c2ccc([N+](=O)[O-])cc2)CC1	-18%	-10%	3%	?
Cc1cc(N2C(=O)CC(N3CCC(n4c(=O)[nH]c5ccccc54)CC3)C2=O)no1 (configuration not stated)	22µM*	?	-28%	-10%
O=C(/C=C/c1ccc(Cl)cc1)Nc1nccs1	-10%	-4%	1%	9%
O=C(CSc1nnc2ccc3ccccc3n12)Nc1ccccc1Cl	-12%	nt	-1%	35%
O=[N+]([O-])c1ccc2c(c1)nc1n2CCN(C2CCCCC2)C1	35µM*	3%	-27%	17%
CCOC(=O)c1ccc(C#Cc2ccc3c(c2)C(C)(C)CCS3)nc1	nt	nt	-10%	nt
Cc1cccc(N2C(N)=C(C#N)C(C#N)(C#N)C2c2ccccc2)c1 (configuration not stated)	2%	10%	-3%	40µM*
CCCC1=[N+](CC)CCn2c(C)ccc21	-10%	6%	-4%	nt
CC1(C)SC2[C@@H](N=CN3CCCCCC3)C(=O)N2[C@H]1C(=O)O (some centres not stated)	nt	nt	4%	nt
C=CCOc1ccc(C2NC(=S)NC3=C2CCc2ccccc23)cc1 (configuration not stated)	56µM*	-4%	-4%	-16%
CCn1nnc2cc(C(=O)Nc3cc(C)ccc3C)ccc21	7%	nt	3%	-5%
SMILES	Sm TGR inh	RE007 growth inh	Tb PYK inh	FMDV antiviral
O=C(C1=C[C@H](c2ccccc2)C[C@H](OCc2ccc(CO)cc2)O1)N1CCN(Cc2ccccc2)CC1	28µM*	-22%	1%	-27%
Cc1[nH]c2ccccc2c1C(=O)COC(=O)C1CC(O)CN1S(=O)(=O)c1ccc(Cl)cc1 (configuration not stated)	-6%	-10%	-12%	0%
O=C(CCN1C(=O)C2C3C=CC(C4CC34)C2C1=O)Oc1cccc2cccnc12 (configuration not stated)	4%	14µM*	-11%	-26%
O=C(Cn1cnc2c(nnn2-c2ccc(F)cc2)c1=O)NCc1ccco1	79µM*	-14%	0%	-6%
Cc1cc2n(c1)CCn1c(C)ccc1-2	45µM*	nt	nt	nt
Cc1cc(C)cc(OCCOCCn2c(-c3ccc(Cl)cc3)nc3ccccc3c2=O)c1	7%	nt	3%	0%
CCCCN(C)C(=O)c1ccc(CS(=O)(=O)c2ccccc2C)o1	25µM*	-18%	-7%	-23%
COCCNC(=O)CSc1nc2cc3c(cc2c(=O)n1CCCC(=O)NCc1ccc2c(c1)OCO2)OCO3	-7%	nt	14%	6%
Cc1ccccc1S(=O)(=O)Cc1ccc(C(=O)NC2CCCCCC2)o1	-22%	0%	3%	-23%
CC(C)C(NS(=O)(=O)c1c(Cl)cccc1Cl)C(=O)OCC(=O)c1c[nH]c2ccccc12 (configuration not stated)	4%	0%	-8%	-25%
CC(C)(C)CN1CCNC(=O)C1CC(=O)NCCc1cnn(-c2ccccc2)c1 (configuration not stated)	?	2%	-1%	-1%
O=C(Cn1nnc(-c2ccc(F)cc2)n1)OCC(=O)c1ccccc1	10µM*	6%	-1%	3%
Cc1c(N=Nc2c(O)n(C)c(=O)n(C)c2=O)c(=O)n(-c2ccccc2)n1C	0%	15%	4%	?
O=C(Nc1ccccc1)c1cccc(N2C(=O)C3C4C=CC(C5CC45)C3C2=O)c1 (configuration not stated)	3%	15%	-1%	-23%
CCOc1ccc(CN(C)C(=O)c2ccc(S(=O)(=O)N(C)c3ccccc3OC)cc2)cc1	-14%	5%	-1%	22µM*
Cc1cc(/C=N/NC(=O)C(O)(c2ccccc2)c2ccccc2)c(C)n1-c1cccc(C(=O)O)c1	32µM*	-2%	-16%	1%
Cc1cccc(CSc2nc3c(sc4ccccc43)c(=O)n2CCC(=O)NC(C)C)c1	-3%	nt	3%	-24%
S=c1[nH]nc(-c2ccc3ncccc3c2)n1-c1ccc2c(c1)OCCO2	1%	-5%	3.5µM*	25%
CCS(=O)(=O)c1c([N+](=O)[O-])ncn1C	0.63µM*	3%	0%	?
COc1ccc(CN2CCOc3ccc(CN4CCC(O)(c5cccnc5)CC4)cc3C2)cc1OC	nt	nt	nt	-28%
Nc1nc(NCCc2ccccc2)nc(NCc2ccccc2)c1[N+](=O)[O-]	-9%	1%	8%	0%
O=C1C(Cl)=C(NCCCO)C(=O)c2ccccc21	33%	?	-9%	?
O=C(CCS(=O)(=O)c1ccccc1)N1CCCc2ccccc21	40µM*	-10%	0%	19%
